Test results reported in PubChem BioAssay (NCATS).
Inconclusive results are not listed. A call without a number means that no potency is given here. Active and inactive are the calls of the source. Unless noted, calls come from the whole dose curve; as a rule, active = well fitted curve in the direction sought with a large enough effect; inconclusive = small, poorly fitted or top-dose-only effect, or another doubt; inactive = no such curve, though single readings can be large; an effect the other way counts as inactive or inconclusive.

What was measured:
[1] = Primary qHTS for inhibitors of nuclear receptor binding SET domain protein 2 (NSD2) in an isogenic RCH-ACV NSD2 p.E1099K mutant (9B) (AID 1645876); note: nearly all actives have a fitted effect of over 70% in size; note: potency is the fitted concentration of half-maximal effect
[2] = Primary qHTS for inhibitors of nuclear receptor binding SET domain protein 2 (NSD2) in an RCH-ACV wild type WT cells (2C) (AID 1645877); note: nearly all actives have a fitted effect of over 70% in size; note: potency is the fitted concentration of half-maximal effect
[3] = biological target: Catechol O-methyltransferase (Homo sapiens) (UniProt P21964); experiment: Confirmatory Screen for Target Class Profiling of Small Molecule Inhibitors of Methyltransferases (AID 1745852; calls by dose curve; note: potency is the fitted concentration of half-maximal effect); conditions: MTase-Glo luminescence, SAH detection, recombinant enzyme; measured here: COMT max response; stronger effect = lower value
[4] = biological target: Guanidinoacetate N-methyltransferase (Homo sapiens) (UniProt Q14353); experiment: as above; conditions: activity change, negative = inhibition: at 57.3 µM (top of the series) unless noted
[5] = biological target: Nicotinamide N-methyltransferase (Homo sapiens) (UniProt P40261); experiment: as above; conditions: MTase-Glo luminescence, SAH detection, recombinant enzyme; measured here: NNMT max response; stronger effect = lower value
[6] = biological target: Phenylethanolamine N-methyltransferase (Homo sapiens) (UniProt P11086); experiment: as above; conditions: MTase-Glo luminescence, SAH detection, recombinant enzyme; measured here: PNMT max response; stronger effect = lower value
[7] = NCATS anti-infectives library activity on HEK293 viability as a counter-qHTS vs the C. elegans viability qHTS (AID 1745854);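 note: HEK293 cells exposed to compounds for 24 hr before the viability read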
How it was run: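 Compound titrations (final up to 41.7 uM) were incubated with HEK293 cells for 24 hr at 37C under 5% CO2. Viable cells were quantified with CellTiter-Glo after 10 min at ambient temperature.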

[8] = Viability counterscreen for antagonist of constitutive androstane receptor (CAR) against the NCATS DSHEA and TCM libraries (AID 1794837);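 note: compound exposure lasted 24 h before viability reading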
How it was run: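 Fluorescence from CellTiter-Fluor reports live-cell protease activity in HepG2-CYP2B6-hCAR cells treated for 24 h with substances alongside 48 uM CITCO.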

[9] = Viability counterscreen for agonist of constitutive androstane receptor (CAR) against the NCATS DSHEA and TCM libraries (AID 1794838);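 note: cells exposed to compound for 24 h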
How it was run: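 In agonist mode, PK11195 is added at 0.75 uM final to HepG2-CYP2B6-hCAR cells dosed with test substances. Cultures incubate 24 h at 37C before a protease-based fluorogenic viability readout.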

[10] = biological target: Nuclear receptor subfamily 1 group I member 3 (Homo sapiens) (UniProt Q14994); experiment: Primary qHTS for agonist of constitutive androstane receptor (CAR) against the NCATS DSHEA and TCM libraries (AID 1794839);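 note: HepG2 cells expressing human CAR with a CYP2B6 reporter plus PK11195 antagonist; luciferase reporter luminescence read with ONE-Glo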
How it was run: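 Cells stably carrying hCAR and a CYP2B6 reporter (HepG2 background) are seeded and allowed 5 h to adhere. Substances at multiple concentrations are added alongside 0.75 µM PK11195, and luciferase signal is measured after 24 h.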

[11] = HepG2 viability counterscreen (readout 2: ATP content) against the NCATS DSHEA and TCM libraries (AID 1794840);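 note: HepG2 cells exposed to substances for about 24 h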
How it was run: (§1)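 Cytotoxicity was assessed in HepG2 cells plated at 1,000 cells/well and exposed for about 24 hours to a concentration series. Protease activity and ATP content were measured sequentially in each well.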

[12] = HepG2 viability counterscreen (readout 1: protease activity) against the NCATS DSHEA and TCM libraries (AID 1794841);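 note: cells exposed to compounds for about 24 h before the protease read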
How it was run: as §1

[13] = NCATS anti-infectives library activity on the primary C. elegans qHTS viability assay (AID 1745855; calls by dose curve); conditions: C. elegans worm area imaging, day 7; at 41.8 µM (top of the series)
How it was run: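 Titration-based screen in worms: eggs hatched overnight in M9, L1 larvae fed TOP10 capsules in S medium with compound, incubated 21 °C for 7 days; fluorescent objects gated by size and intensity at days 0, 3 and 7.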

Chain of Nicotinamide N-methyltransferase (Homo sapiens) (P40261 whole entry, looked up): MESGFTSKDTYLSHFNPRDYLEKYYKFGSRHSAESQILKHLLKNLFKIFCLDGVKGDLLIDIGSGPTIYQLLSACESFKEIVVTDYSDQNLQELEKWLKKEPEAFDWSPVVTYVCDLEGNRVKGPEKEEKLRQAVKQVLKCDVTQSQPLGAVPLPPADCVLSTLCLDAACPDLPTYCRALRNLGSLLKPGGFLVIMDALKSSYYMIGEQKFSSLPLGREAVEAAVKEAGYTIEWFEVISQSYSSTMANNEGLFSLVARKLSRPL
Chain of Catechol O-methyltransferase (Homo sapiens) (P21964 whole entry, looked up): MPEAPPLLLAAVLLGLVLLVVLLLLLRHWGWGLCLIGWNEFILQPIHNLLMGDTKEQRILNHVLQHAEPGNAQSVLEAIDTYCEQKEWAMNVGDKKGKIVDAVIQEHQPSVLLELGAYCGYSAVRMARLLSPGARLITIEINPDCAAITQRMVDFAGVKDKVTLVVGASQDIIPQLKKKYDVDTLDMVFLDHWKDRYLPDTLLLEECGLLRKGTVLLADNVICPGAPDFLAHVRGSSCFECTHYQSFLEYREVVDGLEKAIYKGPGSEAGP
Chain of Phenylethanolamine N-methyltransferase (Homo sapiens) (P11086 whole entry, looked up): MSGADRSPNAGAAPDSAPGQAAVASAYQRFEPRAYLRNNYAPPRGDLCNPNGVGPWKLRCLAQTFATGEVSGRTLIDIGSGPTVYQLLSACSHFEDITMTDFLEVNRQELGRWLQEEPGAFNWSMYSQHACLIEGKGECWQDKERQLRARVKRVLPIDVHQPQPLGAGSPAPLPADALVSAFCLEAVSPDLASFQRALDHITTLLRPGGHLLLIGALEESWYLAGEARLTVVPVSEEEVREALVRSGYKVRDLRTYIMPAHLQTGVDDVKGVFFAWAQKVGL
Chain of Nuclear receptor subfamily 1 group I member 3 (Homo sapiens) (Q14994 whole entry, looked up): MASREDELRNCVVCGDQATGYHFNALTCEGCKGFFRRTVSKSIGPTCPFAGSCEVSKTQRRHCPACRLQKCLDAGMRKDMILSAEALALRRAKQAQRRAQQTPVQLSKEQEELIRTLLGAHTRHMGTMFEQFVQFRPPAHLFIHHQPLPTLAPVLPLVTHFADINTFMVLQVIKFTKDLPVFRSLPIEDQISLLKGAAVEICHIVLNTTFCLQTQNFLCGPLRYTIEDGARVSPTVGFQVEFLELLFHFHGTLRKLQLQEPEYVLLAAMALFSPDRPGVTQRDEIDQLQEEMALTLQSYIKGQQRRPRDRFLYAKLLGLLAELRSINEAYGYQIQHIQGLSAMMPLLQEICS

CC(=O)c1c(O)cc2c(c1C)C(=O)CC(O)C2 (stereo not drawn)
Potency [1]: inactive | Potency [2]: inactive

COC(=O)C1=CO[C@@H](O[C@@H]2O[C@H](COC(=O)/C=C/c3cc(OC)c(O)c(OC)c3)[C@@H](O)[C@H](O)[C@H]2O)[C@@H]2C(CO)=CC[C@H]12
Potency [1]: inactive | Potency [2]: inactive | activity [3]: -58.2% | activity change, negative = inhibition [4]: -6.4% [at 19.1 µM] | activity [5]: -2.91% | activity [6]: -3.37%

COc1cc(COC2OC(CO)C(O)C(O)C2O)cc(OC)c1O (stereo not drawn)
Potency [1]: inactive | Potency [2]: inactive

CC(NC(=O)CC(=O)O)c1nc2ccccc2c(=O)[nH]1 (stereo not drawn)
Potency [1]: inactive | Potency [2]: inactive

CC1(C)CC[C@]2(C(=O)O[C@@H]3O[C@H](CO)[C@@H](O)[C@H](O)[C@H]3O)CC[C@]3(C)C(=CCC4[C@@]5(C)C[C@@H](O)[C@H](O)C(CO)(CO)C5CC[C@]43C)C2[C@@H]1O (stereo partly drawn)
Potency [1]: inactive | Potency [2]: inactive | activity [3]: -77.5% | activity change, negative = inhibition [4]: 0% [at 19.1 µM] | activity [5]: 0% | activity [6]: 4.05%

COc1cc(C2Oc3c(OC)cc(/C=C/C(=O)OC[C@H]4O[C@@H](OC(C)(C)C(=O)O)[C@H](O)[C@@H](O)[C@@H]4O)cc3C2CO)ccc1O (stereo partly drawn)
Potency [1]: inactive | Potency [2]: inactive | activity [3]: -69.3% | activity change, negative = inhibition [4]: -2.88% [at 19.1 µM] | activity [5]: -0.56% | activity [6]: -7.93%

NCCOCCOCCNC(=O)Cc1ccc(Nc2nc(NCc3ccc(F)cc3)nc(NCC3CCCCC3)n2)cc1
Potency [2]: 16.3 µM (active)

CC1=CC(=O)C2C(C)(C)CCCC2(C)C12CCC1(COC(=O)C1)O2 (stereo not drawn)
activity [3]: -85.5% | activity change, negative = inhibition [4]: 2.41% | activity [5]: -1.78% | activity [6]: 3.04%

Cc1c(-c2ccnn2C)cc(C(=O)NCc2ccc(S(C)(=O)=O)cn2)c(=O)n1-c1cccc(C(F)(F)F)c1
Potency [1]: inactive | Potency [2]: inactive | outcome [7]: inactive

CC1=C(/C=C/C(C)=C/C=C/C(C)=C/C=C/C=C(C)/C=C/C=C(C)/C=C/C2=C(C)CCCC2(C)C)C(C)(C)CCC1
Potency [2]: 18.6 µM (active) | outcome [8]: inactive | outcome [9]: inactive | outcome [10]: inactive | outcome [11]: inactive | outcome [12]: inactive

COC1C2=C(COC2=O)C2(C)CCCC(C)(CO)C2C1OC(=O)c1ccccc1 (stereo not drawn)
Potency [2]: inactive

COc1cc(/C=C/C(=O)OC2CC(OC(C)=O)C(OC(C)=O)C3C2CCC2C(=O)OC(c4ccoc4)CC23C)ccc1O[C@@H]1O[C@H](CO)[C@@H](O)[C@H](O)[C@H]1O (stereo partly drawn)
Potency [2]: inactive

CC(=O)O[C@@H]1[C@H]2[C@@H](OC(=O)c3ccccc3)[C@@H](C)C[C@]2(O)[C@H](OC(C)=O)[C@@]2(C)[C@@H]3CC(C)(C)C(=O)[C@]3(OC(C)=O)C[C@@]12C
Potency [2]: inactive

O=C(O)[C@H]1CCCC[C@H]1C(=O)N1CCc2ccccc2[C@H]1CN1C(=O)c2ccccc2C1=O
Potency [2]: inactive

COC(=O)C1=CO[C@@H](O[C@@H]2O[C@H](CO)[C@@H](O)[C@H](O)[C@H]2O)[C@@H]2[C@@H](C)[C@@H](O)C[C@H]12
Potency [1]: inactive | Potency [2]: inactive | outcome [7]: inactive

Oc1cc(O)c2c(c1)OC(c1ccc(O)c(O)c1)C(O)C2 (stereo not drawn)
outcome [11]: inactive

CCOC(=O)[C@H]1O[C@@H]1C(=O)N[C@@H](CC(C)C)C(=O)NCCC(C)C
Potency [1]: inactive | Potency [2]: inactive | outcome [7]: inactive | outcome [13]: inactive

CC(C)(O)CNc1nc(Nc2ccnc(C(F)(F)F)c2)nc(-c2cccc(C(F)(F)F)n2)n1
Potency [1]: 20.9 µM (active) | Potency [2]: 20.9 µM (active) | outcome [7]: inactive

OC[C@H]1O[C@@H](Oc2ccc3c(c2)OC[C@H]2c4cc5c(cc4O[C@@H]32)OCO5)[C@H](O)[C@@H](O)[C@@H]1O
Potency [2]: 7.96 µM (active)

CC1CC(=O)C2=C(O1)OC1(C)CCC3C(C)(C)C=CC(=O)C3(C)C1C2 (stereo not drawn)
Potency [1]: inactive | Potency [2]: inactive | activity [3]: -45.9% | activity change, negative = inhibition [4]: -4.08% | activity [5]: -84.9% | activity [6]: -3%

CC1=CCC(C(C)(C)O)CC1 (stereo not drawn)
outcome [11]: inactive | outcome [12]: inactive

OC[C@H]1O[C@@H](Oc2cc(O)cc(-c3cc4ccc(O)cc4o3)c2)[C@H](O)[C@@H](O)[C@@H]1O
Potency [2]: inactive

OC[C@H]1O[C@@H](Oc2ccc(O)c3cccc(O)c23)[C@H](O)[C@@H](O)[C@@H]1O
activity [3]: -82.3% | Potency [4]: 16.8 µM (active) | activity [5]: -18.4% | activity [6]: -70.9%

C=CC(C)(O)CC/C=C(/C)C(=O)OC1C(OC2OCC(OC3OC(CO)C(O)C(O)C3O)C(OC3OCC(O)C(OC4OC(C)C(O)C(O)C4O)C3O)C2O)COC(OC(=O)C23CCC(C)(C)CC2C2=CCC4C5(C)CCC(OC6OC(CO)C(OC7OC(CO)C(O)C(OC8OCC(O)C(O)C8O)C7O)C(O)C6O)C(C)(C)C5CCC4(C)C2(C)CC3O)C1O (stereo not drawn)
activity change, negative = cell killing [2]: -25% [at 4.96 µM] (inactive)

O=C(O)c1cc(O)c2cccc(O)c2c1O[C@@H]1O[C@H](CO)[C@@H](O)[C@H](O)[C@H]1O
Potency [1]: inactive | activity [3]: -4.06% | Potency [4]: 29.8 µM (active) | activity [5]: -68.8% | activity [6]: -8.77%
